Source: PubChem BioAssay (National Center for Advancing Translational Sciences (NCATS))
IMPase inh: qHTS Assay for Identifying the Cell-Membrane Permeable IMPase Inhibitors; Inositol monophosphatase 1 (Rattus norvegicus), P97697; inhibition (IP1 accumulation), % at 46.1 µM; AID 901, 2007; CHO-M1 cells, IP1 accumulation, HTRF TR-FRET ratio; 120,000 tested, under 10 active; active means well fitted curve in the direction sought with a large enough effect in the signal ratio, not every such curve was filed as active; inconclusive means small, poorly fitted or top-dose-only effect, or a change in a side signal; inactive means no such curve, though single readings can be large or run the other way; the % refers to the signal ratio;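 further: cells stimulated with carbachol in lithium chloride buffer; plate controls were DMSO basal wells for no effect and reference inhibitor wells for full effect; higher means more IMPase inhibition seen as more IP1 and lower FRET ratio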
Target sequence (P97697 whole entry, looked up): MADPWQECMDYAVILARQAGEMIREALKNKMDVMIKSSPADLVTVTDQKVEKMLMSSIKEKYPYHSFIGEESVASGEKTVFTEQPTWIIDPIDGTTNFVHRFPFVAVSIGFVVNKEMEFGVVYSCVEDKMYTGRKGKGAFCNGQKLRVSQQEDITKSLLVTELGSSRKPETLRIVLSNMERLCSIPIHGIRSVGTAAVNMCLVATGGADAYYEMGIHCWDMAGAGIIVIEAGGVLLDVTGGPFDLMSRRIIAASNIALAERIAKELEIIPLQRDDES
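Cellular IMPase inhibition is scored as a rise in cytosolic IP1, detected by competitive TR-FRET between d2-labelled IP1 and a europium anti-IP1 antibody. M1-expressing CHO cells were stimulated with carbachol for 30 min at 37C, with lithium (50 mM LiCl) present in the buffer.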
PNC assembly inh: High Content Assay for Compounds that inhibit the Assembly of the Perinucleolar Compartment | PC3M PTB-GFP, PNC prevalence imaging, 16 h; active compounds read low | activity change (PNC), negative = inhibition, % at 10 µM | 3.1% of 140,000 active | AID 2417, 2010;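 active means readout at or below -70, meaning at least 70% loss of cells showing the perinucleolar compartment, a nuclear body marking cancer cells; inconclusive means readout between -30 and a set limit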;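 further: plate controls were DMSO wells for no effect and camptothecin positive control wells for full effect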
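PC3M cells stably expressing PTB-GFP, 750–1000 cells/well, treated 16 h at 37 °C with compound (23 nl of library stock), in duplicate. After paraformaldehyde fixation and Hoechst stain, imaged at 20x; PNC prevalence scored by image analysis.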
ALOX12 inhib: qHTS Assay for Inhibitors of 12-hLO (12-human lipoxygenase); Polyunsaturated fatty acid lipoxygenase ALOX12 (Homo sapiens), P18054; purified 12-hLO, xylenol orange hydroperoxide absorbance; Potency, µM (top dose mostly 57.1 µM), without a hit: top-dose activity change, negative = inhibition, actives largely listed as inhibitors; 0.12% of 150,000 active; AID 1452, 2008; further: potency means the concentration at half of the fitted maximal effect; nearly all actives have a fitted effect of over 55% in size
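150 nM 12hLO, 25 mM Hepes pH 7.0 + 0.01% Triton X-100; cpd preinc 15 min RT; 40 uM arachidonic acid, 30 min RT; Fe-XO 30 min; A573/A405 ratio as read-out.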
IMPase Li cell: qHTS Assay for Identifying the Cell-Membrane Permeable IMPase Inhibitors: Potentiation with Lithium | AID 1457, 2008 | CHO-M1 cells, IP1 TR-FRET (IP-One), carbachol + lithium | Potency, µM (top dose mostly 59.4 µM), for inactives: top-dose activity, negative = IMPase inhibition, usual class: inhibitors | 0.35% of 210,000 active;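 further: IP1 builds up when IMPase is blocked and the TR-FRET signal falls; potency means the concentration at half of the fitted maximal effect; plate controls were basal vehicle for no effect and high inhibitor control for full effect; nearly all actives have a fitted effect of over 50% in size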
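Readout is a homogeneous TR-FRET IP1 immunoassay (Ex 320, Em 665 and 620), where raised cytosolic IP1 lowers signal. Cells were CHO-M1 treated 30 min at 37C with test compounds plus a little lithium; AC50 values came from Hill-equation fitting.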
Starred values were filed as active, the others as inactive; ? = inconclusive; . = no result shown; [ ] = dose if it differs, or a comment. Many of the other results were omitted from the sample, so hits are more common in it than they were. Unless noted, the call rests on the fitted dose curve; in most records, active means well fitted curve in the direction sought with a large enough effect; inconclusive means small, poorly fitted or top-dose-only effect, or another doubt; inactive means no such curve, though single readings can be large; an effect the other way counts as inactive or inconclusive. Unless noted, on the % scale 0 is the no-effect control and ±100 the full control effect.

SMILES	IMPase inh	PNC assembly inh	ALOX12 inhib	IMPase Li cell
CC(C)Oc1cc(O)c2c(c1)OCC=C2CCC(=O)O	.	.	6%[11.4 µM]	8%
Cc1cc(=O)oc2c(OS(C)(=O)=O)c(OS(C)(=O)=O)ccc12	.	.	2%[11.4 µM]	1%
Cc1cc(C)c2nc(N3CCN(C)CC3)c(C#N)cc2c1	-20	?	-3%	28µM*
COc1ccc(OCC(O)CN2C(=O)c3ccccc3S2(=O)=O)cc1 (stereo unspecified)	2	-83*	0%	-18%[38.3 µM]
CN(C)S(=O)(=O)c1ccc(Cl)c(NC(=O)CSc2nc3c(cc2C#N)C(=O)CC(C)(C)C3)c1	.	-109*	1%	2%
Cc1nc2ccccc2c(=O)n1NC(=O)C1CC1	.	.	.	-2%
CCOc1ccc(C(c2c(NC(=O)c3ccccc3)sc(C)c2C)N2CCN(C)CC2)cc1 (stereo unspecified)	-3	-81*	-11%	17%
COc1ccc(Nc2nc3ccccc3n3c(N)nnc23)cc1	-7	.	.	.
O=C(O)c1ccccc1N(Cc1ccccc1)C(=O)CO/N=C/c1ccccc1	.	8	0%	6%
O=C(N/N=C\c1ccccc1O)c1ccccc1O	-1	.	-1%	3%
COc1ccc(NC(=O)CSc2nnc3n2CCCCC3)cc1	.	.	.	-7%
COc1ccc(C(=O)NNC(=O)C(C)NC(=O)c2ccccc2NC(=O)c2ccco2)cc1 (stereo unspecified)	4	-93*	6%	-5%
O=C(NC(=S)Nc1ccc(S(=O)(=O)NC2CCCCC2)cc1)c1cccs1	5	?	5µM*	.
Cc1ccc(C(=O)N2NC(c3ccc(F)cc3)C3C(=O)N(c4ccc(C)cc4)C(=O)C32)cc1 (stereo unspecified)	.	63	-9%	-2%
COc1cccc(NC(=O)CSc2nnc(-c3ccoc3C)n2-c2ccccc2)c1	10	-87*	-6%	6%[38.3 µM]
Cc1cc(C)c(S(C)(=O)=O)c(NN)n1	.	.	.	-2%
CN1/C(=C\C(=O)c2cccnc2)C(C)(C)c2ccccc21	4	-27	-1%	-5%
O=S1(=O)C=C(SCc2ccc(Cl)c(Cl)c2)Nc2ccccc21	-3	65	0%	7%[38.3 µM]
COc1ccc(CC(=O)Nc2ccc(-c3noc(-c4cc(OC)c(OC)c(OC)c4)n3)cc2)cc1	-9	-100*	-5%	-22%
Cc1ccc(NC(=O)CCSc2nc(C)cc(C)n2)cc1	1	0	-4%	41%[38.3 µM]
O=C1CCC(=O)N1c1nc2n(n1)C(c1ccccc1)C=C(c1ccc(Br)cc1)N2 (stereo unspecified)	-17	-28	-12%	11µM*
CCNc1ncc2nc(-c3ccccc3)c(=O)n(C3CC3)c2n1	.	.	-1%	-26%
Cc1c(C(=O)OCC(C)C)[nH]c2c1C(=O)CC(c1ccco1)C2 (stereo unspecified)	7	-88*	-9%	15%
Cc1ccc(N2C(=O)[C@@H]3C(c4ccc(F)cc4)=NO[C@@H]3C2=O)cc1	-4	-95*	-1%	-1%[38.3 µM]
COc1ccc(CNC(=O)c2cccc(N(C)C)c2)cc1	1	-83*	3%	0%[38.3 µM]
SMILES	IMPase inh	PNC assembly inh	ALOX12 inhib	IMPase Li cell
O=C(O)c1cc2nc3c(c(C(F)(F)F)n2n1)CCc1ccccc1-3	3	-87*	-2%	-3%[38.3 µM]
CN(C)CN1CSC(=S)N(CN(C)C)C1	.	.	-5%[11.4 µM]	-16%
COC(=O)[C@@]1(Cc2ccc(OC)cc2)[C@H]2c3cc(C(=O)N(C)C)n(Cc4ccc(C(F)(F)F)nc4)c3C[C@H]2CN1C(=O)c1ccccc1	.	.	-25%	7%
O=S(=O)(Nc1nc2ccccc2nc1Nc1ccc2c(c1)OCO2)c1ccc(F)cc1	-8	-84*	0%	.
COc1cccc(/C=C2\SC(=O)N(CCC(=O)NNC(=O)c3cccc(Cl)c3)C2=O)c1	2	-86*	2%	9%
CCC(C)NC(=O)CSc1nc2ccc(N3CCOCC3)cc2c(=O)n1CCc1ccccc1 (stereo unspecified)	3	?	-5%	13%[38.3 µM]
CCOC(=O)c1nnc(-c2ccccc2)o1	?	?	-2%	30%[38.3 µM]
CC(Sc1nnc2ccccn12)C(=O)Nc1ncc(Cl)cc1Cl (stereo unspecified)	3	?	4%	-8%[38.3 µM]
COC(=O)C(NC(=O)c1ccc(C)cc1)(Nc1cccc(C)n1)C(F)(F)F (stereo unspecified)	1	-100*	-3%	9%
CC(C)OP(=O)(c1ccccc1)c1ccccc1	-4	-4	-4%	-7%
CCN1CC=C2C(C1)C(c1ccc(Cl)s1)C(C#N)=C(N)C2(C#N)C#N (stereo unspecified)	7	-20	-19%	-1%[38.3 µM]
CC(=O)Nc1ccc(-c2cc(-c3ccc(NC(C)=O)cc3)nc(-c3ccc(NC(C)=O)cc3)n2)cc1	.	11	-2%	?
COc1ccccc1C(=O)Nc1nc2ccc(S(C)(=O)=O)cc2s1	.	-8	3%	10µM*
O=C1CN(C(=O)CSc2nc(-c3ccc(Cl)cc3)cs2)c2ccccc2N1	.	-113*	-1%	-6%
O=C(CCN1C(=O)c2ccccc2C1=O)Nc1ccc2c(c1)OCCO2	6	-89*	2%	17%[38.3 µM]
CCCCc1ccc(NC(=O)CC(C)=O)cc1	-6	-127*	-3%	0%[38.3 µM]
COC(=O)[C@@]1(C)C=C[C@@H](Cc2ccccc2)N1C	.	.	-4%	3%
CCc1ccc(NC(=O)CSc2nnc(Cc3cccn3C)n2-c2ccc(F)cc2)cc1	-2	-90*	-18%	31%[38.3 µM]
Cc1ccc2cc(CN(CC3CCCO3)S(=O)(=O)c3ccccc3)c3nnnn3c2c1 (stereo unspecified)	3	-100*	2%	14%
CCCCN(C)S(=O)(=O)c1c(C)[nH]c(=O)[nH]c1=O	4	-23	5%	23%[38.3 µM]
c1cnc2ccc(C(c3nnnn3C3CCCCC3)N3CCCCC3)cc2c1 (stereo unspecified)	2	-100*	-3%	14%
Cc1nn(-c2ccccc2)c(N2CCCC2)c1/C=N/NC(=O)c1cc2ccccc2cc1O	4	-1	-2%	-15%
CCOc1ccc(-c2nc(-c3cccnc3)no2)cc1	-1	-100*	15%	7%
Nn1c(COc2ccccc2)nc2ccccc2c1=O	-1	-89*	3%	-7%[38.3 µM]
